This passage reports Potency results from PubChem BioAssay (Tox21).

The structures appear in SMILES notation. Values joined by “and” are separate entries in the source; they are usually repeats but may differ in a detail not shown here. Equal values may be shown once. Inconclusive results are not listed. Where a call stands in place of a potency, no number is given. Active and inactive are the calls of the source. Calls come from the whole dose curve; as a rule, active = well fitted cell-killing curve with a large enough effect in the repeat runs (not every such curve was filed as active); inconclusive = weak or mixed curves, or effect the other way; inactive = no such curve, though single readings can be large or run the other way.
Potency is the fitted concentration of half-maximal effect.

A short description of the assay: qHTS assay to identify small molecule antagonists of the estrogen related receptor signaling pathway with the pleiotropic PPARgamma coactivator (PGC) from Tox21 10K library - cell viability counter screen (AID 1224840). Note: nearly all actives have a fitted effect of over 40% in size. The note with it: PGC/ERR reporter cells viability, CellTiter-Fluor, 17.5 h; series mostly up to 92.4 µM. The source says:
National Center for Advancing Translational Sciences [NCATS]
NIH Chemical Genomics Center [NCGC]
U.S. Environmental Protection Agency [EPA]
National Institutes of Environmental Health Sciences [NIEHS]
National Toxicology Program [NTP]
U.S. Food and Drug Administration [FDA]
Estrogen related receptors (ERRs), the first orphan nuclear receptors discovered, play an important role in the control of cellular energy metabolism. ERRs are required for high-energy production in response to the environmental challenges. The pleiotropic PPARgamma coactivator (PGC) is a major partner of ERR and a key regulator in energy homeostasis. Together they have been implicated in the etiology of metabolic disorders such as Type 2 diabetes and metabolic syndrome. ERR-alpha was also identified as an adverse marker for breast cancer progression; ERR-alpha-positive tumors have a poor prognosis. To screen and to identify environmental compounds that perturb the ERR and PGC/ERR signaling pathways could provide valuable information for potential therapeutic or preventive measures in the treatment of metabolic disease. To differentiate true PGC/ERR antagonists or agonist from cytotoxic substances, the assay is multiplexed with cell viability assay.
Tox21 Assay Protocol Summary:
The PGC/ERR cells were dispensed at 2,000 cells/5 ul/well in 1536-well white plates using a Multidrop dispenser. After the assay plates were incubated at a 37 C/5% CO2 incubator for 6 hours, 23 nL of compounds dissolved in DMSO, positive and negative controls or DMSO only was transferred to the assay plate by a pin tool. The plates were incubated at 37 C for 17.5 hours. 1 ul/well of CellTiter-Fluor reagent was added into the assay plates using a Flying Reagent Dispenser. After 30-minute incubation at 37 C/5% CO2, the fluorescence intensity in the plates was measured using a ViewLux plate reader.
In the case of `NC(=S)c1c(Cl)cccc1Cl`, the Potency result is “inactive”.
The entry for `O=C(O)c1cc(I)cc(I)c1I` is “inactive”; for `CCOP(=S)(OCC)SCSc1cc(Cl)ccc1Cl` it is “inactive”; for `CCOC(=O)C1OC1(C)c1ccccc1` (stereo not given) it is “inactive”.
Under `FC(F)OC(F)(F)C(F)Cl` (stereo not given) stands “inactive”.
Consider `N#CC(C#N)=C(C#N)C#N`, for which the Potency result was “inactive”.
Under `CCOC(C(=O)OCCN(C)C)(c1ccccc1)c1ccccc1` stands “inactive”; under `CC(CC(C(N)=O)(c1ccccc1)c1ccccc1)N(C)C` (stereo not given), “inactive”; under `COc1ccc2c(c1OC)C(=O)O[C@H]2[C@@H]1c2cc3c(cc2CCN1C)OCO3`, “inactive”.
Under `CC(Cl)C(=O)O` (stereo not given) stands “inactive”.
Regarding `CC(C)(C)N(NC(=O)c1ccc(Cl)cc1)C(=O)c1ccccc1`, the Potency result was “inactive”.
The entry for `C[N+]1(CCF)[C@@H]2CC[C@H]1CC(OC(=O)C(O)(c1ccccc1)c1ccccc1)C2` (stereo not given in full) is “inactive”; for `C[C@H]1O[C@H](OC2[C@@H](O)[C@@H](O)C(O)[C@H](O)[C@H]2O)[C@@H](N)C[C@@H]1N=C(N)C(=O)O` (stereo not given in full) it is “inactive”.
Under `COC(=O)Cc1ccccc1` stands “inactive”.
Under `Cc1cnc(C2=NC(C)(C(C)C)C(=O)N2)c(C(=O)O)c1` (stereo not given) stands “inactive”; under `C=CCc1ccccc1O`, “inactive”; under `CC(C)CCCCCCCOC(=O)c1ccccc1C(=O)OCCCCCCCC(C)C`, “inactive”.
Take `Cc1nnc(-c2ccccc2)c(=O)n1N`: the Potency entry is “inactive”.
On to `CN(C)C(=O)Nc1cccc(OC(=O)NC(C)(C)C)c1`, for which the Potency entry was “inactive”.
Under `O=P(OCC(Br)CBr)(OCC(Br)CBr)OCC(Br)CBr` (stereo not given) stands “inactive”; under `Clc1ccc2ccccc2c1`, “inactive”.
The entry for `O=C(O)c1ccc(=O)[nH]c1` is “inactive”; for `Nc1cc(Cl)cc(C(=O)O)c1Cl` it is “inactive”; for `C=CCc1ccc(OC(=O)Cc2ccccc2)c(OC)c1` it is “inactive”.
Under `C[CH2][Hg][S]c1ccccc1C(=O)O` stands 4.33 µM (active) and 11.9 µM (active); under `C=CCSSCC=C`, “inactive”; under `CC[N+]1(CCOC(=O)C(O)(c2ccccc2)c2ccccc2)CCCCC1`, “inactive”.
In the case of `Cc1cccc(C)c1NC1=NCCCS1`, the Potency result is “inactive”.
The entry for `CCC(C)Cl` (stereo not given) is “inactive”.
Under `COC(=O)C1(O)c2ccccc2-c2ccccc21` stands “inactive”; under `CCOP(=O)(SC(C)CC)N1CCSC1=O` (stereo not given), “inactive”; under `CC(=O)OC(c1ccccc1)C(Cl)(Cl)Cl` (stereo not given), “inactive”.
Under `CCCCC(CC)CO[N+](=O)[O-]` (stereo not given) stands “inactive”.
Take `C[C@H](N)[C@H](O)c1ccc(O)c(O)c1`: the Potency entry was “inactive”.
The entry for `CCCN(CCC)c1c([N+](=O)[O-])cc(C(C)C)cc1[N+](=O)[O-]` is “inactive”; for `Nc1ccccc1C(=O)OCCc1ccccc1` it is “inactive”; for `C1CS1` it is “inactive”.
`COc1cc(CC#N)cc(OC)c1OC`: the Potency result is “inactive”.
Under `COc1ccccc1N1CCNCC1` stands “inactive”; under `CCCCCCCCCCCC[N+](C)(C)CCOc1ccccc1`, 61.1 µM (active) and 29.8 µM (active).
